Source: PubChem BioAssay AID686979 (National Center for Advancing Translational Sciences (NCATS), 2013)
Out of some 420,000 compounds screened, about 50,000 (12%) were called active. Not shown: some 26% with an inconclusive outcome. The list comes from a sample in which actives are over-represented; it also holds similar structures and randomly drawn compounds. A number with no mark means an inactive call. The call rests on the fitted dose curve; in most records, active means well fitted inhibition curve with a large enough effect; inconclusive means small, poorly fitted or top-dose-only effect; inactive means flat fitted curve, though single readings scatter.

Assay: qHTS for Inhibitors of human tyrosyl-DNA phosphodiesterase 1 (TDP1): qHTS in cells in presence of CPT; further: nearly all actives have a fitted effect of over 55% in size
Conditions: chicken DT40 Tdp1-/-;hTDP1 cells + 20 nM CPT, ATP luminescence, 48 h; series mostly up to 46.2 µM; activity change, negative = growth inhibition: at the top concentration
Method in brief: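 Cell growth measured by CellTiter-Glo luminescence after a minimum 48 h, 37 C compound exposure with 20 nM CPT in Tdp1-knockout DT40 cells stably expressing hTDP1, seeded 400/well; qHTS titration format.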
On the % scale 0 is the no-effect control and ±100 the full control effect; potency means the concentration at half of the fitted maximal effect.

SMILES | activity change, negative = growth inhibition | Potency
COc1ccc(Cl)cc1NS(=O)(=O)c1cccc(C(=O)NC2CCC(O)CC2)c1 (stereo unspecified) | 1.8% | 
COc1ccc(NC(=O)C2=NNC(=O)CC2)cc1S(=O)(=O)N1CCCCC1 | -28.9% | 
Cc1cc(C)n(-c2cc(Oc3ccccc3)ncn2)n1 | -11.2% | 
COc1ccc(-c2noc(-c3ccc(N4CCN(c5ccccc5)CC4)c([N+](=O)[O-])c3)n2)cc1OC |  | 23.1 µM (active)
Cc1ccc(Cl)cc1N1CCN(C(=O)c2cccn3c(=O)c4cc(Cl)ccc4nc23)CC1 | -6.7% | 
CC(C)CN1CC(C)C(=O)N(c2ccccc2)C1=S (stereo unspecified) | -13.8% | 
CN(C)Cc1c(O)ccc2c(=O)c(-c3ccccc3Cl)coc12 | -11.2% | 
COCC(C)n1c(SCC(=O)NC2CCCCC2C)nc2ccccc2c1=O (stereo unspecified) | -14.7% | 
CCc1cc2c(=O)c(-c3nc4ccccc4n3C)c(CCCC(=O)O)oc2cc1OC(=O)C(C)(C)C | 4.25% | 
O=C(NC1CCCC1)C(=O)c1c[nH]c2ccccc12 | -2.79% | 
CN1OC[C@@H]2CN(C(=O)c3cccnc3)[C@H](c3ccc(N4CCCCC4)cc3)C[C@@H]21 | 6.47% | 
CCc1ccc(N2C(=O)CN(S(=O)(=O)CC)CC2(C)C(=O)NC2CCCCC2)cc1 (stereo unspecified) | -10.8% | 
Cc1ccc(NC(=O)Cc2nnc(SCC(=O)Nc3nncs3)n2C)cc1 | 0.361% | 
Cc1ccc(C2Nc3cccc4cccc(c34)N2)cc1 |  | 2.59 µM (active)
O=C(NNC(=O)c1cc(S(=O)(=O)N2CCCCC2)ccc1Cl)c1ccccc1O |  | 23.1 µM (active)
CCC1CN(CCNC(=O)c2cccc(C)n2)Cc2cc(OC)ccc2O1 (stereo unspecified) | 5.22% [at 9.04 µM] | 
CC(=O)NC1CCN(CC(=O)Nc2nccs2)CC1 | 13.2% | 
CC(C)=CCN1CCN(Cc2cc3ccccc3[nH]2)CC1CCO (stereo unspecified) | -6.87% | 
Cc1nnc(SCC(=O)N2CCOCC2)[nH]c1=O | 24% | 
O=C(CCCCCn1c(=O)[nH]c2ccccc2c1=O)NCCc1c[nH]c2ccccc12 | -24.7% | 
Cc1ccc(-c2nnc(Nc3ccc(C(=O)N(C)C)cc3)c3ccccc23)cc1S(N)(=O)=O | -0.81% | 
COc1ccc(Sc2nc(-c3ccccc3)ncc2OC)cc1 | -28.6% | 
C=C1C(=O)[C@]23C[C@H]1CCC2[C@@]1(C)C(C[C@@H]3O)[C@](C)(C(=O)O)CC[C@@H]1O (stereo partly specified) |  | 1.84 µM (active)
Fc1ccccc1COc1cccc2cccnc12 | 6.88% | 
CSc1ccc(/C=N\NC(=O)CC(=O)NC(C)C)cc1 | -1.78% | 
N#CCCN(C(=O)Nc1ccc(Cl)c(Cl)c1)C1CCCCC1 | -21.7% | 

SMILES | activity change, negative = growth inhibition | Potency
CCc1ccccc1NC(=O)[C@@H]1CCC(=O)N1C1OC(=O)c2c1ccc(OC)c2OC (stereo partly specified) | -13.3% | 
Cc1ccc(S(=O)(=O)c2nnn3c2nc(N2CCN(c4ccccn4)CC2)c2ccccc23)cc1 | -4.25% | 
COc1cc2c(cc1OC)C(Cc1cc(OC)c(OC)cc1[N+](=O)[O-])=NCC2 |  | 5.17 µM (active)
CCOc1ccc(S(=O)(=O)N/N=C(\C)c2ccc(Cl)c(Cl)c2Cl)cc1 | 1.94% | 
Cc1ccc(CN2CCN(c3ncccn3)CC2)c(C)c1 | 27.8% | 
CCOCc1nnc(NC(=O)CCS(=O)(=O)Cc2ccccc2)s1 |  | 9.2 µM (active)
CC(Cc1cccs1)N(Cc1ccc(Cl)cc1)C(=O)c1ccncc1 (stereo unspecified) | -18.9% | 
O=C(COC(=O)c1ccccc1)Nc1cccc(S(=O)(=O)N2CCOCC2)c1 | -17.4% | 
O=C(O)/C=C/c1cn(Cc2ccccc2)nc1-c1cccs1 | 1.59% | 
CCC1(CC)NC(=O)N(CC(=O)OCC(=O)Nc2ccc(C(F)(F)F)cc2)C1=O | -5.2% | 
COCCCNC(=S)N(Cc1ccccc1)Cc1ccc(F)cc1 | -7.85% | 
O=c1/c(=C/c2ccc(CNS(=O)(=O)c3ccccc3)o2)sc2n1CCN=2 | -26.8% | 
Cc1c(C=O)c2ccccc2n1CC(=O)O | -0.794% | 
CN1C(=O)/C(=C/c2ccc(C(=O)NC3CCCC3)cc2)Oc2ccccc21 |  | 13 µM (active)
Cc1ccc(CNC(=O)C(=O)c2cn(CC(=O)N3CCCC3)c3ccccc23)cc1 | -29.5% | 
CN(Cc1ccccc1)c1ccc(-c2nc(-c3ccccc3)no2)cc1[N+](=O)[O-] | -15.3% | 
COc1cc2ccccc2cc1C(=O)N1CCOCC1 | -0.501% | 
CCn1c(/C=C/Nc2ccccc2)[n+](CC)c2ccc(C(=O)OCC(F)(F)F)cc21 |  | 25.9 µM (active)
CO[C@H]1O[C@@H]2O[C@@]3(C)CC[C@@H]4[C@@H](C)CC[C@@H]([C@H]1C)[C@@]24OO3 |  | 0.631 µM (active)
CC(C)[C@H](NC(=O)OCc1ccccc1)C(=O)OCc1ccccc1 | 5.67% | 
COc1ccc(-c2nnc(SCc3cccnc3)o2)cc1 | -2.9% | 
COc1ccc(NC(=O)CN(C)C(=O)c2cccc(S(=O)(=O)N3CCN(c4ccccc4)CC3)c2)cc1 |  | 18.4 µM (active)
CC(C)(C)c1ccc(C(=O)Nc2ccc3c(c2)CCCN3C(=O)c2cccs2)cc1 |  | 5.8 µM (active)
CC(=O)Nc1sc2c(c1C(c1cccc(F)c1)N1CCN(CCO)CC1)CCCC2 (stereo unspecified) |  | 23.1 µM (active)
CN(C(=N)N)c1ccc(/C=C2\C=Cc3ccccc32)cc1 |  | 5.01 µM (active)
